Hit rate of the full screen: of about 69,000 compounds, about 8,600 (12%) showed an effect of 50% or more. Shown is part of a subset that was picked to be rich in strong results.
system: Plasmodium berghei; test: Screen against P. berghei liver stage (PbLuc), transformed with Luciferase, at 10uM; type: functional, HepG2; conditions: tested at 10 uM

SMILES | INHIBITION [%]
O=C(c1cccnc1N1CCOCC1)N1CCCC(n2cccn2)C1 (stereo not drawn) | -62.365
CCS(=O)(=O)N1CC[C@H](OC)[C@@H]1Cc1ccncc1 | 28.4
O=C(N1CCOCC1)N1CCCC(c2ncncc2-c2ccncc2)C1 (stereo not drawn) | 5.11
COc1cc(CN(C)C(=O)NCCNC(=O)C2CC2)ccc1SC | 52.9
CCNC(=O)[C@@H]1C[C@H](N)CN1C(=O)CCc1ccccc1Cl | -6.83
c1ccc(OCCN2CCC(c3nnc(-c4cccnc4)o3)CC2)cc1 | 20.8
CC(c1cccc(S(N)(=O)=O)c1)N(C)CCOC(C)(C)C (stereo not drawn) | -27.8
COc1ccc(C(C)Nc2ncnc3c2NC(=O)CN3)cc1 (stereo not drawn) | 8.49
CN1C[C@@H]2CC[C@H]1CN(C(=O)COCc1nc3ccc(F)cc3[nH]1)C2 | 35.1
c1cncc(C2COC3(CCN(Cc4cccs4)CC3)C2)c1 (stereo not drawn) | 0.618
Cc1noc(C)c1CN1CCCCC1CCc1ccc(O)cc1 (stereo not drawn) | 12.6
Cn1c(=O)n(C)c2nc(Cl)c(CC(=O)c3ccc(F)cc3)n2c1=O | 48.3
Cc1ccc(NCc2ncc(C(C)(C)C)o2)c(Cl)c1 | -26.2
Cc1cc(CN2CCN(C(=O)CCc3cccs3)CC2)on1 | -9.08
CC(C)CCN1CCN(CC(=O)Nc2ccc3nsnc3c2)CC1 | 58.3
Cc1cccc(NCc2nn(C)c(=O)[nH]2)c1 | 59.8
NC(=O)c1csc(N2C[C@@H](CN3CCOCC3)[C@@H](CO)C2)n1 | 20.645
COCC(NC(=O)c1ccoc1C)c1cccc(C(F)(F)F)c1 (stereo not drawn) | 17.8
Cc1cccc(COC2COC3(CCN(Cc4ccoc4)CC3)C2)n1 (stereo not drawn) | 11.4
CCc1nnc(C2Cc3ccccc3CN2Cc2nc(C)no2)o1 (stereo not drawn) | 9.64
COCc1cc(O)nc(C2CCCN(Cc3cccc(OC)c3)C2)n1 (stereo not drawn) | 57.5
Cc1cc(N2CCC(NS(C)(=O)=O)CC2)nc(C(C)C)n1 | 49
O=C(NCCS(=O)(=O)N1CCc2ccccc21)c1c(O)cc(F)cc1F | 42
CCOCC1c2c(ncn2C)CCN1C(=O)c1cnc(C)cn1 (stereo not drawn) | 57.5
O=C1NCC2(CCCN(C(=O)c3c[nH]nc3-c3cccs3)C2)O1 (stereo not drawn) | 6.29
CN(C)C(=O)N1Cc2ncn(C)c2C(COCC2CCOCC2)C1 (stereo not drawn) | 6.6
NCC1Cn2nnc(-c3cccc(F)c3)c2CO1 (stereo not drawn) | 6.8

SMILES | INHIBITION [%]
CCc1noc(CCCC(=O)Nc2cc(C(F)(F)F)c[nH]c2=O)n1 | 29.8
COCC(=O)NCCCn1ncc2c(C)cccc21 | 20.1
COc1ccc(N2CCN(CC(O)c3ccc(C)cc3C)CC2)cc1 (stereo not drawn) | 41.6
CC(=O)Nc1nc(CN2CCCCC2Cn2cccn2)cs1 (stereo not drawn) | -15.8
CC(=O)N1CCCC(c2ccc3sc(N)nc3n2)C1 (stereo not drawn) | 26.3
Cc1nc(C)n(C2CCCN(C(=O)CCCc3ccccn3)C2)n1 (stereo not drawn) | -11.9
CC(Nc1ncnc2c1CCNC2)c1ccc(C(C)(C)C)cc1 (stereo not drawn) | 65
CN(C(=O)Nc1ccncc1)C1CCN(c2ccccc2)C1=O (stereo not drawn) | 41.3
CCN1C(=O)CCC12CCC(NC(=O)c1cc(C)on1)CC2 (stereo not drawn) | -45.5
CC(C)Oc1ccc(C(=O)NCc2ccnc(N3CCCC3)c2)cn1 | 79.9
CCc1nc(CC(=O)N2CCCCC2Cn2cccn2)cs1 (stereo not drawn) | 62.6
Cc1nc(NS(=O)(=O)c2ccc(F)c(Br)c2)no1 | 10.6
O=C([C@H]1C[C@H]2OCC[C@H]2N(CCc2ccccc2)C1)N1CCCO1 | 43.9
Cc1[nH]c2ccccc2c1-c1ccnc(NCCN2CCOCC2)n1 | 62.2
Cc1ccc2[nH]c(=O)cc(C(=O)NCCCn3nccc3C3CC3)c2c1 | -7.16
O=C(COCc1nc(-c2ccncc2)no1)N1CCCCC1 | -19.7
CCN(CC)Cc1cc(C(=O)N2CC(C)(C)[C@@](C)(O)C2)c(C)o1 | 35.7
CC(C)c1nc2c(n1C)CCN(CC(=O)Nc1ccnn1C(C)C)C2 | 27.4
CC(O)(CNS(=O)(=O)Cc1ccon1)c1ccsc1 (stereo not drawn) | 1.98
COc1ccccc1OCc1cc(C(=O)N2C[C@@H](C)O[C@@H](C)C2)n[nH]1 | -16
O=C(c1cocn1)N1CCC[C@]2(C[C@@H](Oc3ncccc3F)CO2)C1 | -26.5
CC(=O)N1CCN(CCNS(=O)(=O)c2cc(F)cc(F)c2)CC1 | 26.4
O=C1OCCN1c1cccc(CNS(=O)(=O)Cc2ccc(F)cc2)c1 | 18.9
Cc1ccsc1CN(C)c1nc2c(cnn2C(C)(C)C)c(=O)[nH]1 | 70.7
CCOc1ccccc1CC(=O)N1C[C@@H](C(=O)O)[C@H](C2CC2)C1 | 2.66
CC(C)n1cc(C(=O)NCC(CO)Cc2cccs2)cn1 (stereo not drawn) | 5.78
